According to ChEMBL document CHEMBL3988442, “University of Dundee, Small-Polar-MMV Screening Library” (2021):
Screen size: about 48,000 compounds; about 13,000 (27%) showed an effect of 50% or more. This is one part of the list.

The compounds below were run on Wolbachia pipientis (assay: Anti-Wolbachia Cell-Based Screen). Settings: 5 µM.
Format: functional
Design: scale not given: in the data most compounds retested in dose-response had high values

Row | SMILES | Percent Effect [%]
1 | CC(C)=CCN1CCN(CCCc2ccccc2)[C@H]2CS(=O)(=O)C[C@H]21 | -6.821
2 | COc1nc(C)c(C(=O)N2CCC(C(O)Cc3ccccc3)CC2)s1 (stereo not given) | 114.7
3 | Cn1nc(CNC(=O)c2ccc(OC(F)(F)F)cc2)c2c1CCOC2 | 101.2
4 | Cc1nc(N2CCN(C)CC2)ncc1C(=O)N1CCCCC1 | 123.3
5 | CCCN(CCC)S(=O)(=O)c1cc(NC(C)=O)ccc1C | 31.01
6 | CCc1cc(CNC(=O)C2CCC(=O)N(Cc3ccccc3F)C2)on1 (stereo not given) | -10.8
7 | Cc1csc(CNC(=O)NC2CCN(c3ncccn3)CC2)n1 | 3.023
8 | N#Cc1cccc(SCCS(N)(=O)=O)c1 | 2.301
9 | O=C(O)C(F)(F)F.O=C(O)C(F)(F)F.c1cnn(CCCO[C@@H]2CC[C@H]3[C@H]2OCCN3CC2CCOCC2)c1 | 107.9
10 | Cc1ncsc1-c1nnc(C2CCN(Cc3ccc(F)cc3)CC2)o1 | -4.23
11 | O=C(c1ccnnc1)N1C[C@@H]2CC[C@H](Oc3cccc(F)c3)[C@@H]2C1 | -13.73
12 | CN(CC1CCOC1)c1ncc(Br)cn1 (stereo not given) | 108.2
13 | Cc1nc2n(n1)CC(NCC(=O)NCC1(c3ccccc3)CC1)CC2 (stereo not given) | -4.512
14 | CCc1nccn1CC(=O)N1C[C@H]2CC[C@@H]1CN(C(=O)N(C)C)C2 | 6.839
15 | O=C1CCC2(CCNCC2)CN1CCCOc1cccnc1 | -10.24
16 | CCOC(C)C(=O)NCCNS(C)(=O)=O (stereo not given) | 99.51
17 | Cc1oc(-c2ccc(Cl)cc2)nc1C(=O)NC1=NCCS1 | -49.42
18 | CC(CCc1ccc(F)c(F)c1)NS(=O)(=O)Cc1ccon1 (stereo not given) | 102
19 | Cc1ccc(C)c2c(C)c(C(=O)NCC[S+](C)[O-])[nH]c12 (stereo not given) | 91.32
20 | COCC(=O)N1CC2=CC(C)(C)COc3ccc(OC)c(c32)C1 | 86.58
21 | c1cnn(CC2CN(c3ncnc4sccc34)CCO2)c1 (stereo not given) | -13.3
22 | Cn1ccc2c(C(=O)N3CCC4(CCOC4)C3)cccc21 (stereo not given) | -11.85
23 | NC1(CN2CCOCC2)CCCCC1 | 80.74
24 | CN(Cc1cc(Br)cn1C)C(=O)Cc1cccnc1 | -0.2173
25 | CC(CNC(=O)c1ccc(Cl)cc1I)N1CCCC1 (stereo not given) | -14.44
26 | CN(C)Cc1cnc(C2CCN(C(=O)c3ccc(F)cc3)C2)[nH]1 (stereo not given) | 127.5
27 | Cc1cnn(C2(C(=O)O)CCN(c3ccnc4cc(Cl)ccc34)CC2)c1 | -21.78

Row | SMILES | Percent Effect [%]
28 | FC(F)(F)c1cc(C2CCN(c3cnccn3)CC2)n2ccnc2n1 | 100.9
29 | Clc1cccc(-c2cccc(N3CCC(NC4CCOCC4)CC3)c2)c1 | 91.89
30 | CCN(C1CCS(=O)(=O)C1)S(=O)(=O)c1cccc2cc(C)cnc12 (stereo not given) | 2.36
31 | CCN(CC)CCn1cc(NC(=O)c2ccccc2OC)cn1 | 7.312
32 | CCC1CN(CC(=O)N2CCC2)CCN1CCOC (stereo not given) | 4.498
33 | Cc1ccc(N2C[C@H]3OCC[C@H]3[C@H](C(=O)NC3CCC3)C2)nn1 | -15.47
34 | COc1nc2ccn(CCc3scnc3C)c(=O)c2cc1C#N | -7.908
35 | O=C(O)C(F)(F)F.O=C(O)C(F)(F)F.O=C(c1ccncc1)N1CCCC2(CCN(c3cccnc3)C2=O)C1 (stereo not given) | -3.414
36 | COc1ccc2c(c1)CC(C1CCOCC1)N(C(=O)c1cnccn1)C2 (stereo not given) | 143.6
37 | CCN1CCC2(CN(C(=O)N(C)C)CC23CCN(CC2CC2)CC3)C1=O.O=C(O)C(F)(F)F (stereo not given) | -42.34
38 | Cc1ccccc1N1CCN(C(=O)Cc2ccc3c(c2)OCO3)CC1=O | -22.32
39 | CN(CCc1ccccc1)c1cnn(C)c(=O)c1Br | 67.25
40 | CNc1cc2c(nn1)CCN(C(=O)c1ccccc1-n1cccn1)C2 | 88.38
41 | NC[C@H]1CC[C@H](C(NC(=O)c2ccccn2)c2ccccn2)CC1 (stereo not given in full) | -2.81
42 | O=C(CCN1CCCCO1)N1CC[C@H](O)[C@@H](O)C1 | -19.59
43 | Cc1nc(CNCC2CCCN2c2cccnn2)no1 (stereo not given) | 8.82
44 | COc1ccc(CN2CCn3cncc3C2)cc1Cn1cncn1 | 18.87
45 | COCCN(C)C(=O)c1nc2c(s1)CCCN2c1ncccn1 | -1.851
46 | c1csc(-c2cc(CN3CCN(c4cnccn4)CC3)no2)c1 | -0.0676
47 | CC(C)OCCn1nnnc1Cc1ccc(Br)cc1 | -13.25
48 | CCn1ccnc1C1CCN(Cc2cccc(C)n2)CC1 | -3.832
49 | Cc1ncc(CNC(=O)N(C)Cc2ccc([S+](C)[O-])cc2)s1 (stereo not given) | -5.78
50 | CCS(=O)(=O)CCN1CCN(C(C)c2cccnc2)CC1 (stereo not given) | 4.9
51 | COc1cccc(N2Cc3nc(=O)[nH]n3C2=O)c1 | -15.51
52 | Cc1ccc(C(C)(C)CNC(=O)NC(C)Cn2cncn2)cc1 (stereo not given) | 14.21
53 | CC1COc2ccccc2N1C(=O)CCc1cscn1 (stereo not given) | -5.764
54 | O=S(=O)(N1CCCC1)N1CCc2sccc2C1 | -2.678

Row | SMILES | Percent Effect [%]
55 | CCc1nccn1C1CCCN(C(=O)c2ccc3[nH]c(=O)[nH]c3c2)C1 (stereo not given) | 0.4559
56 | OC1(CN2CCCCC2)CCN(c2ccc(C(F)(F)F)cn2)C1 (stereo not given) | 107.5
57 | COc1cccc(COCC(=O)N2CCC(CC(N)=O)CC2)c1 | -12.19
58 | CC(=O)N1CCC2(CCN(C(=O)c3ccc(Cl)c(C(F)(F)F)c3)CC2)C1 | -5.245
59 | CC(C)(C)SCC(=O)Nc1cc(-n2nnnc2C2CC2)ccc1F | -2.902
60 | CS(=O)(=O)c1ccc(NCc2ccc(F)cc2)cn1 | -13.54
61 | O=C(NCCO)Nc1c(F)cccc1Oc1ccccc1 | 2.837
62 | CCOCCCC(=O)N1CCN(C(=O)Cc2cccc(OC)c2)CC1 | -5.603
63 | N#Cc1cccc(OC2CCN(C(=O)c3cncc(O)c3)CC2)c1 | -9.362
64 | CC(=O)N1CCCC(C(=O)NCCc2ccc(F)c(Br)c2)C1 (stereo not given) | 78.71
65 | CC(O)CNC(=O)NCc1ccc(N2CCNC(=O)C2)cc1 (stereo not given) | -1.608
66 | CC(C)c1cnc(CN2C(=O)CC3(CCSC3)C2=O)o1 (stereo not given) | 17.31
67 | Cc1nc(C)n(C2CCCN(C(=O)c3ccc(N(C)C)nn3)C2)n1 (stereo not given) | -4.997
68 | COc1ccccc1OC1(C(=O)O)CCN(c2ccccn2)CC1 | -33.54
69 | CC(=O)N1CCC(c2nn(C)c3nccnc23)C1 (stereo not given) | 104.2
70 | O[C@@H]1C[C@H]2CN(Cc3ccccc3)[C@H](Cc3ccccc3)CN2C1 | 111.3
71 | Cc1cc(CN2CC[C@@H]3[C@@H](CCC(=O)N3CCc3c[nH]cn3)C2)oc1C | -14.05
72 | CN(C)c1cc(CNC(=O)Nc2ccc(S(C)(=O)=O)nc2)ccn1 | -6.104
73 | CN1CCCN(C(=O)c2nc3sccn3c2-c2ncc[nH]2)CC1 | 108
74 | CCSc1ncccc1C(=O)NCc1ccc(N(C)C)cc1 | 103
75 | O=C(CN1CCCNC1=O)Nc1ccccc1SC(F)(F)F | 20.21
76 | COc1ccc2c(c1)CCCN2C(=O)CNCC1CN(C)CCO1 (stereo not given) | 15.31
77 | Cc1n[nH]cc1CNCC(c1cccc(F)c1)N(C)C (stereo not given) | -5.12
78 | CC(O)c1cn(CC2CCN(C(=O)CN3CCCC3=O)CC2)nn1 (stereo not given) | -6.496
79 | CSc1ncc(C(=O)N2C[C@@H](NC(C)=O)[C@H](c3ccc(C)cc3)C2)cn1 | -0.9583
80 | CCc1cnc(N)nc1NCCCn1nc(C)nc1C | 4.841
81 | CN(C)C(=O)COCc1cncc2c1CCN(C1CCOCC1)C2.O=C(O)C(F)(F)F.O=C(O)C(F)(F)F | 119.4

Row | SMILES | Percent Effect [%]
82 | CC(NC(=O)c1sccc1C1CC1)c1ccc2c(c1)CC(=O)N2 (stereo not given) | -4.532
83 | CC(C)(C)c1cnc(CN2CCC(NC(=O)Nc3ccccc3)CC2)o1 | 8.013
84 | CC(SCC(=O)NCCC#N)c1ccc(Cl)cc1 (stereo not given) | 5.18
85 | Cc1cccc2c1nc(CCO)n2-c1ccc(NS(C)(=O)=O)nc1 | -11.32
86 | CN1CCN(C(=O)c2n[nH]c3c2CN(Cc2nccs2)CC3)CC1 | -8.434
87 | Cc1cc(N(C)CC2COc3ccccc3O2)nc(N)n1 (stereo not given) | -8.93
88 | COCCN1CCc2cc(C(=O)N(C)C)c(NC(C)C)nc2CC1.O=C(O)C(F)(F)F.O=C(O)C(F)(F)F | 7.689
89 | Cc1nc(C2CCN(CC(=O)NC3CC3)CC2)cc(N2CCOCC2)n1 | -4.261
90 | Cc1nc(C(C)C)sc1C(=O)N(C)CCCc1cnn(C)c1 | -1.065
91 | COc1cccc(CCC(=O)N2CCC[C@@H](N)[C@@H]2c2ccccc2F)c1.Cl | 156.6
92 | Cc1nc(CN2C(=O)CC[C@@H]3[C@H]2CCN3C(=O)c2ccno2)cs1 | 0.107
93 | COCCN(Cc1ccccc1C)c1nc(C)nc2oc(C)nc12 | 9.543
94 | Cc1nnc([C@H]2C[C@H]3CN(C(=O)Cc4ccc(F)cc4)CC[C@@H]3O2)o1 | -15.1
95 | O=C(NCC1CCOC1)c1ccc(-c2ccccc2)[nH]c1=O (stereo not given) | 96.09
96 | O=C(NCC1CCCN1CCc1ccccc1)NCC1(O)CCC1 (stereo not given) | 3.682
97 | NC(=O)c1cccc(OCC(=O)N2CCCC(n3cccn3)C2)c1 (stereo not given) | -3.677
98 | CS(=O)(=O)N1CCCC12CCCN(S(=O)(=O)c1ccc(F)cc1)C2 (stereo not given) | -4.23
99 | CCn1c(N)nc2cc(C(=O)NCCc3ccccc3C)cnc21 | -8.06
100 | CCNC(=O)COc1cc(CC)c2c(C)nn(-c3ccc(C)cc3)c2n1 | 126.5
101 | Cc1cnn(CC2CCN(CC(O)COc3ccccc3)CC2)c1 (stereo not given) | 7.728
102 | CC(CO)(NC(=O)Nc1nnc(C(F)F)s1)C1CC1 (stereo not given) | -2.731
103 | Cc1cc(CN2C[C@H](OCC3CCOCC3)[C@H]3COC[C@H]32)oc1C.O=C(O)C(F)(F)F | 99
104 | COC(=O)CCCn1ccnc1-c1ccc(OC)c(F)c1F | -8.612
105 | Cc1cc(C2CCCCN2C(=O)CN2C(=O)OC(C)(C)C2=O)no1 (stereo not given) | 120.5
